The full data set covers some 8,800 targets. This sample favours those with a hit. About 0.5% of all pairs of compound and target were hits. Values without a mark were called inactive.
What was measured:
Assay in all cases: log2 fold change, soluble protein after heating vs DMSO (PISA); higher = thermal stabilisation; K562 lysate, 10 uM; active = over 0.2 and 3.5 SD of the protein, either way, in both replicates (recomputed)
ibrutinib = compound: C=CC(=O)N1CCC[C@@H](n2nc(-c3ccc(Oc4ccccc4)cc3)c3c(N)ncnc32)C1 [ibrutinib]
Procedure, shortened: (§1)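 To prepare the extract, K562 pellets were dounce-homogenised in PBS pH 7.4 with 1 mM MgCl2, giving crude material at 1 mg/mL protein. This was treated with 10 μM compound for 30 min, then heated in aliquots for 3 min over 48°C-58°C before pooling and addition of NP-40 to 0.5% at 4°C. Centrifugation at 21,000xg for 90 min left soluble protein in the supernatant, which TMTpro 16plex LC-MS/MS quantified with equalised channel sums. Results are log-two fold changes in thermal stability compared with solvent controls, from duplicates.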

[1] = compound: CC(=O)c1cnc2ccc(-c3cc(Cl)c(O)c(Cl)c3)nc2c1N[C@H]1CC[C@H](CN(C)C)CC1
Procedure, shortened: as §1

ralimetinib = compound: CC(C)(C)Cn1c(N)nc2ccc(-c3[nH]c(C(C)(C)C)nc3-c3ccc(F)cc3)nc21 [ralimetinib]
Procedure, shortened: as §1

[2] = compound: CC(C)(O)CC(=O)NCCn1ccc2ncnc(Nc3ccc(Oc4cccc(C(F)(F)F)c4)c(Cl)c3)c21
Procedure, shortened: as §1

[3] = compound: CC(C)C1=C2N=C(C=C(N2N=C1)NCC3=CC=CC=C3)NCCCCCCN
Procedure, shortened: as §1

[4] = compound: CC1=C(C(CC(=O)N1)C2=CC=C(C=C2)C(F)(F)F)C(=O)NC3=C(C=C4C(=C3)C=NN4)F
Procedure, shortened: as §1

[5] = compound: CC1=C(C2=C(C=C1)C(=O)C3=CC=CC=C3N2CCCN)C
Procedure, shortened: as §1

[6] = compound: CC1=C(C=C(C=C1)NC(=O)C2=CC(=CC=C2)C(C)(C)C#N)NC3=CC4=C(C=C3)N=CN(C4=O)C
Procedure, shortened: as §1

[7] = compound: CC1=C(C=C(C=C1)NC(=O)C2=CC(=CC=C2)N(C)C)NC(=O)C3=CC=C(C=C3)O
Procedure, shortened: as §1

[8] = compound: CC1=CC=C(C=C1)SC2=C3C=C(SC3=CN=C2)C(=O)N
Procedure, shortened: as §1

vemurafenib = compound: CCCS(=O)(=O)Nc1ccc(F)c(C(=O)c2c[nH]c3ncc(-c4ccc(Cl)cc4)cc23)c1F [vemurafenib]
Procedure, shortened: as §1

[9] = compound: CCCS(=O)(=O)Nc1ccc(F)c(C(=O)c2c[nH]c3ncc(Cl)cc23)c1F
Procedure, shortened: as §1

barasertib = compound: CCN(CCCOc1ccc2c(Nc3cc(CC(=O)Nc4cccc(F)c4)[nH]n3)ncnc2c1)CCOP(=O)(O)O [barasertib]
Procedure, shortened: as §1

[10] = compound: CC[C@@H]1C(=O)N(C)c2cnc(Nc3ccc(C(=O)NC4CCN(C)CC4)cc3OC)nc2N1C1CCCC1
Procedure, shortened: as §1

volasertib = compound: CC[C@@H]1C(=O)N(C)c2cnc(Nc3ccc(C(=O)N[C@H]4CC[C@H](N5CCN(CC6CC6)CC5)CC4)cc3OC)nc2N1C(C)C [volasertib]
Procedure, shortened: as §1

[11] = compound: CCn1c(C(=O)N(C2CC2)C2CC2)cc2c3c(ncn3C)c(Nc3cc(C)n(C)n3)nc21
Procedure, shortened: as §1

[12] = compound: CCn1cc(-c2ccnc3[nH]c(-c4cccc(CN(C)C)c4)cc23)c(-c2ccc(NC(=O)N(C)C)cc2)n1
Procedure, shortened: as §1

[13] = compound: CN1CCC(CNc2ccc3ncc(-c4cccc(OC(F)(F)F)c4)n3n2)CC1
Procedure, shortened: as §1

saracatinib = compound: CN1CCN(CCOc2cc(OC3CCOCC3)c3c(Nc4c(Cl)ccc5c4OCO5)ncnc3c2)CC1 [saracatinib]
Procedure, shortened: as §1

sotrastaurin = compound: CN1CCN(c2nc(C3=C(c4c[nH]c5ccccc45)C(=O)NC3=O)c3ccccc3n2)CC1 [sotrastaurin]
Procedure, shortened: as §1

Chain of UniProt Q96NW4 (Q96NW4 whole entry, looked up): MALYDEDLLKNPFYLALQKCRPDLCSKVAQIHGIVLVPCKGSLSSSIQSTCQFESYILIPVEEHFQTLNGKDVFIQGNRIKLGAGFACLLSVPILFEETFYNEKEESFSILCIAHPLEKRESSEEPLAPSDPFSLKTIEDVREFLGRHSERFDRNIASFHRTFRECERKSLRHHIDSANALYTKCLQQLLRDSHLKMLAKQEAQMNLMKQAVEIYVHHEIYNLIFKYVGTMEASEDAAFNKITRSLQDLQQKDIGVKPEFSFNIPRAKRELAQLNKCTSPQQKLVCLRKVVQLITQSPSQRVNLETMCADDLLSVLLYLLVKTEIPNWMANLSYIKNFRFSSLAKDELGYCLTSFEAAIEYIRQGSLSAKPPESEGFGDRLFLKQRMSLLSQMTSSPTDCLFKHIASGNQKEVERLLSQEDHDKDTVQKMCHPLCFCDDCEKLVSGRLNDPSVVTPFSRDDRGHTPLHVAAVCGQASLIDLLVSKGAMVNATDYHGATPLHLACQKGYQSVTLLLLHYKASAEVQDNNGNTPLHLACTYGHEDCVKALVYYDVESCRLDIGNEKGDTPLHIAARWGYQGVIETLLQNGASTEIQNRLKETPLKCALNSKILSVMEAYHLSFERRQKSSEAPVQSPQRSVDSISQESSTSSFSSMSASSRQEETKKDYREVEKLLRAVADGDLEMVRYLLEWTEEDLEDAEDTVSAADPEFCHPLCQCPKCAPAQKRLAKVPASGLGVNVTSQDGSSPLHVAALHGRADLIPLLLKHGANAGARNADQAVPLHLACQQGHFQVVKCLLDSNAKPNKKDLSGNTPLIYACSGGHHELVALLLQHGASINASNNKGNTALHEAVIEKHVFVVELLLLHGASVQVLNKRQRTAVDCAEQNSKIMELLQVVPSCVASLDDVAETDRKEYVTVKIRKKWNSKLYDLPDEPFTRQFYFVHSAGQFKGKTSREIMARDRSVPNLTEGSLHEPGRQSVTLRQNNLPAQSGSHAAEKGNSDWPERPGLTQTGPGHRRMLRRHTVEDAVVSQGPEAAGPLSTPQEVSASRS
Chain of UniProt P16219 (P16219 whole entry, looked up): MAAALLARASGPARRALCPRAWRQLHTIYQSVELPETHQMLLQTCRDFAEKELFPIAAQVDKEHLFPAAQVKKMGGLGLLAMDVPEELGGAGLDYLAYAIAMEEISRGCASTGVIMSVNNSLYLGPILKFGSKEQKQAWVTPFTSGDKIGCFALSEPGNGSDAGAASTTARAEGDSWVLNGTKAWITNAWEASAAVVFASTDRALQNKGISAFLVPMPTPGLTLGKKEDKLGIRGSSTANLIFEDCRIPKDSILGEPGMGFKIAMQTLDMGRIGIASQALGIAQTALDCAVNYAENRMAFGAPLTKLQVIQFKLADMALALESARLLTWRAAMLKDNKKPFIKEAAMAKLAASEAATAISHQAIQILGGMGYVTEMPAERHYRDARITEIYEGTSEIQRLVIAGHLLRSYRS
Chain of UniProt O14727 (O14727 whole entry, looked up): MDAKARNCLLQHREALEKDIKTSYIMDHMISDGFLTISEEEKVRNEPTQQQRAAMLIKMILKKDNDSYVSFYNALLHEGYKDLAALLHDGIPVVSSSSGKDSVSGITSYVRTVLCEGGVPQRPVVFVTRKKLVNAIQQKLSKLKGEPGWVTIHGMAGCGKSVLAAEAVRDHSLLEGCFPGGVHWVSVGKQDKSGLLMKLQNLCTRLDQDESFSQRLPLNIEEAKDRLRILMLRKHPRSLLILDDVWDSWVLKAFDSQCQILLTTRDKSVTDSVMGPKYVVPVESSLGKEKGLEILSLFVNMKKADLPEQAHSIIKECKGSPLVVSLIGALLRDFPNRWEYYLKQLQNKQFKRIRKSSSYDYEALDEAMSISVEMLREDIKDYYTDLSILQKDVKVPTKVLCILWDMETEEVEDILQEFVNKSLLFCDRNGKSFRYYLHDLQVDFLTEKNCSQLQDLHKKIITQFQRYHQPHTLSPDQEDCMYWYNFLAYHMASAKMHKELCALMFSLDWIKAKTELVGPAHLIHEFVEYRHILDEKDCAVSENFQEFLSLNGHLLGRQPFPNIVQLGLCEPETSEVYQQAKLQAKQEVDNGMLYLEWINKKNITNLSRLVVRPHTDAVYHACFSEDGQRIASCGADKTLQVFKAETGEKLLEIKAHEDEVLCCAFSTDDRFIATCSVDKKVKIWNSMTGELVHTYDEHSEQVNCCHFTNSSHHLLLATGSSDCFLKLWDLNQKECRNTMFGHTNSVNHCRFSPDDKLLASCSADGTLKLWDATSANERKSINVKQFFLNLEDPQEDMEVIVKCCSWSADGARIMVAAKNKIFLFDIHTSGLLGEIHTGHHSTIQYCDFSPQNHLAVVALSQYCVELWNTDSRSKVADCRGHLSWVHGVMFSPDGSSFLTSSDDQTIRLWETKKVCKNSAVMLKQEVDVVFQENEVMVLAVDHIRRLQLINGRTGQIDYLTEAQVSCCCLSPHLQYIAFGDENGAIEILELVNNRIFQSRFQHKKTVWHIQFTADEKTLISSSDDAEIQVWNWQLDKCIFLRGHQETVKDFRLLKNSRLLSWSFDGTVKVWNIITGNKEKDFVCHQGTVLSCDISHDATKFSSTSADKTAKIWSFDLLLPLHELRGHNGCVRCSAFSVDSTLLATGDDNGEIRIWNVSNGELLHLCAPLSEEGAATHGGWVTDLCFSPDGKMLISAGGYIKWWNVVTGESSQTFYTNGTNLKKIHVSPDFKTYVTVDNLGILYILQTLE
Chain of UniProt Q9UPW5 (Q9UPW5 whole entry, looked up): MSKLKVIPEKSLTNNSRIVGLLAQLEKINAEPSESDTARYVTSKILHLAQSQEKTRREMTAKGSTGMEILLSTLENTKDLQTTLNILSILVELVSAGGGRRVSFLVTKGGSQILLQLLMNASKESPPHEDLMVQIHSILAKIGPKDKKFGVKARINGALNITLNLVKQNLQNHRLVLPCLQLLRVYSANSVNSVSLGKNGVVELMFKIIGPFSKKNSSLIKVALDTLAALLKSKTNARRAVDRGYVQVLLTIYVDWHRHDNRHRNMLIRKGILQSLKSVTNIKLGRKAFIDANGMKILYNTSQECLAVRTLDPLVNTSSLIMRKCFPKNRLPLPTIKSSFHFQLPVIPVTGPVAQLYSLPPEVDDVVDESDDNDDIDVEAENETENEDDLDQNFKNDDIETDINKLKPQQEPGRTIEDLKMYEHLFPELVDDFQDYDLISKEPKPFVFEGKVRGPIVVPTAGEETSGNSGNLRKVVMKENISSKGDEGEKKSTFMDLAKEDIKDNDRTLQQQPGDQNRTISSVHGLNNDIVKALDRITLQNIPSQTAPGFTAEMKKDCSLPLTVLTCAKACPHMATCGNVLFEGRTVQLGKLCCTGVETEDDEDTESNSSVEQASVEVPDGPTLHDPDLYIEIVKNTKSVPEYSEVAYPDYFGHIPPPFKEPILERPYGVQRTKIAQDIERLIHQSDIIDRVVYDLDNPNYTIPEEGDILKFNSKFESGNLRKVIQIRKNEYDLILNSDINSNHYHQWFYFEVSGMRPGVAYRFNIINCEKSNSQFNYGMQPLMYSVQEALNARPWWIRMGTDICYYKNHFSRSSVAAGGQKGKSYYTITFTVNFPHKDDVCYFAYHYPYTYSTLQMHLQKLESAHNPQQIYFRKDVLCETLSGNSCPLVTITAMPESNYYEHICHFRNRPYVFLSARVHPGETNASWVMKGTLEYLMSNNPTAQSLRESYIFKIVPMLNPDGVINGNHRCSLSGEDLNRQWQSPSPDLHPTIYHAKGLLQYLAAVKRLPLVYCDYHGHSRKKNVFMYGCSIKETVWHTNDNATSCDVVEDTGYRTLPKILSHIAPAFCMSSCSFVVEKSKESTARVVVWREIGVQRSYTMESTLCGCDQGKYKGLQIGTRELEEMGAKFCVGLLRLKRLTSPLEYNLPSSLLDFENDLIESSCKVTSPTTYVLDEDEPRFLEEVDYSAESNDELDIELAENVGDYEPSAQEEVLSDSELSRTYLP
Chain of UniProt P09110 (P09110 whole entry, looked up): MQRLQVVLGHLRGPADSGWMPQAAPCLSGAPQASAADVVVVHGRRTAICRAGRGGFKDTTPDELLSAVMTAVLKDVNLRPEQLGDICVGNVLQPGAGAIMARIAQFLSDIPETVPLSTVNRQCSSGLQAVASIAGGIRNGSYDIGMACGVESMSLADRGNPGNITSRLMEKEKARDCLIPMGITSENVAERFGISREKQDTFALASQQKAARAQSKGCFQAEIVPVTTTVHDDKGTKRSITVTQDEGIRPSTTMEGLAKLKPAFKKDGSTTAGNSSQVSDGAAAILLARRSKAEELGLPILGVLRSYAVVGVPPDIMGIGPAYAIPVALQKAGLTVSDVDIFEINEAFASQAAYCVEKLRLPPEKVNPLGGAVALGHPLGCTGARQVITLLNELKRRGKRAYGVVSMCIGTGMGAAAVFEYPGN
Chain of UniProt P35611 (P35611 whole entry, looked up): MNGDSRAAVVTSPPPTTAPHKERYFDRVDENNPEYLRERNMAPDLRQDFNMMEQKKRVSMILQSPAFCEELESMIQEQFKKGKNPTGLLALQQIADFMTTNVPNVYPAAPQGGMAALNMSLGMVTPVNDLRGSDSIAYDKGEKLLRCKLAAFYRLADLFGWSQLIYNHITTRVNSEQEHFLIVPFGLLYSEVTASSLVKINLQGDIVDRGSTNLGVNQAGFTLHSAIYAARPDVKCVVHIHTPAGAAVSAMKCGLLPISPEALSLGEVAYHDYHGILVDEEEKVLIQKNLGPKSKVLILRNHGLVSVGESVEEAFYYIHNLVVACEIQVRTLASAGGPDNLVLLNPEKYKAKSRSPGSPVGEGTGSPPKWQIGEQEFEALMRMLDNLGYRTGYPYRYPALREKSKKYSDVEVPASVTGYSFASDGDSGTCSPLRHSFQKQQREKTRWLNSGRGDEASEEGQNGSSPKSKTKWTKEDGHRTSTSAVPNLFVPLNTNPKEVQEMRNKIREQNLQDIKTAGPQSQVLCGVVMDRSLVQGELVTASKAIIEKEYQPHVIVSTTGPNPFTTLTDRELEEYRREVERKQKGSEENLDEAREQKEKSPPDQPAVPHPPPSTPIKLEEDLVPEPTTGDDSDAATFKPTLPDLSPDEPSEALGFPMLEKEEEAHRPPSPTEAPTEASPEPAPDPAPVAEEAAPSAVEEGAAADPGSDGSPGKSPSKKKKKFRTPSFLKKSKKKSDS

| Target | log2 fold change (ibrutinib) | log2 fold change [1] | log2 fold change (ralimetinib) | log2 fold change [2] | log2 fold change [3] | log2 fold change [4] | log2 fold change [5] | log2 fold change [6] | log2 fold change [7] | log2 fold change [8] | log2 fold change (vemurafenib) | log2 fold change [9] | log2 fold change (barasertib) | log2 fold change [10] | log2 fold change (volasertib) | log2 fold change [11] | log2 fold change [12] | log2 fold change [13] | log2 fold change (saracatinib) | log2 fold change (sotrastaurin) |
| --- | --- | --- | --- | --- | --- | --- | --- | --- | --- | --- | --- | --- | --- | --- | --- | --- | --- | --- | --- | --- |
| ANP32E (UniProt Q9BTT0) | 0.03 | -0.009 | -0.015 | 0.001 | 0.022 | -0.051 | -0.072 | 0.011 | -0.065 | 0.063 | -0.012 | 0.004 | -0.064 | 0.059 | -0.001 | -0.011 | -0.058 | 0.024 | 0.028 | -0.023 |
| ACIN1 isoform 5 (UniProt Q9UKV3) | -0.004 | -0.015 | -0.011 | -0.028 | -0.021 | -0.024 | -0.001 | -0.042 | 0.003 | -0.016 | 0.014 | 0.024 | 0.009 | -0.016 | 0 | -0.018 | 0.067 | -0.01 | 0.006 | 0.014 |
| ACADS (UniProt P16219) | -0.006 | 0.031 | 0.004 | -0.026 | -0.002 | -0.041 | -0.022 | 0.004 | -0.027 | 0.018 | 0.023 | 0.017 | 0.006 | -0.039 | -0.016 | -0.02 | 0.016 | 0.003 | -0.026 | -0.026 |
| AKT2 (UniProt P31751) | -0.016 | 0.006 | 0.026 | 0.006 | -0.006 | 0.011 | 0.007 | 0.005 | -0.004 | -0.044 | 0.008 | 0 | -0.026 | -0.024 | -0.031 | 0.025 | 0.007 | 0.004 | -0.011 | 0.017 |
| AK2 (UniProt P54819) | 0.054 | -0.022 | -0.013 | 0.027 | 0.018 | -0.018 | 0.003 | -0.018 | -0.031 | -0.024 | 0.014 | 0.062 | -0.013 | 0.029 | 0.013 | -0.009 | 0.119 | -0.008 | -0.015 | -0.038 |
| AKR1C2 (UniProt P52895) | 0.031 | 0.021 | -0.043 | -0.035 | 0.025 | -0.025 | 0.038 | -0.013 | 0.018 | 0.019 | 0.001 | 0.018 | -0.008 | 0.008 | -0.018 | -0.043 | -0.369 (active) | 0.148 | 0.062 | 0.006 |
| ANKRD27 (UniProt Q96NW4) | 0.016 | -0.003 | -0.028 | -0.009 | 0.032 | 0.033 | -0.014 | 0.089 | 0.013 | -0.102 | -0.016 | 0.006 | 0.043 | 0.01 | -0.075 | 0.001 | -0.042 | -0.073 | 0.054 | -0.002 |
| ACAA1 (UniProt P09110) | 0.046 | -0.012 | -0.054 | -0.003 | 0 | -0.02 | -0.016 | 0.044 | 0.001 | -0.007 | 0.034 | 0.033 | -0.027 | 0.006 | 0.036 | 0.001 | -0.049 | 0.039 | 0.002 | -0.004 |
| ACLY (UniProt P53396) | -0.002 | 0.003 | 0.001 | -0.011 | 0.02 | -0.02 | 0.014 | -0.014 | -0.012 | 0.054 | 0.017 | 0.01 | -0.003 | -0.035 | -0.031 | -0.003 | -0.049 | 0.026 | -0.007 | 0.016 |
| AGPS (UniProt O00116) | 0.01 | -0.004 | -0.013 | -0.07 | -0.065 | 0.012 | 0.025 | -0.177 | -0.005 | -0.02 | 0.028 | 0.008 | -0.021 | 0.06 | 0.011 | 0.025 | -0.082 | 0.012 | -0.009 | -0.016 |
| AGTPBP1 (UniProt Q9UPW5) | -0.255 | 0.001 | 0.013 | -0.058 | 0.008 | -0.026 | 0.051 | 0.077 | 0.005 | 0.012 | 0.151 | 0.075 | -0.223 | 0.036 | -0.089 | -0.013 | 0.013 | -0.409 (active) | 0.108 | -0.126 |
| ARL15 (UniProt Q9NXU5) | -0.015 | 0.048 | -0.012 | -0.05 | 0.015 | 0.005 | 0.005 | 0.001 | 0.033 | -0.005 | -0.057 | -0.019 | 0.002 | -0.082 | -0.009 | 0.035 | 0.765 (active) | -0.119 | -0.01 | 0.049 |
| ACACA isoform 4 (UniProt Q13085) | 0.038 | 0.021 | 0.041 | 0.013 | 0.01 | -0.027 | -0.002 | 0.021 | 0.048 | 0.035 | 0.014 | 0.024 | 0.043 | -0.062 | -0.085 | 0.056 | -0.025 | -0.067 | 0.001 | 0.011 |
| AGL (UniProt P35573) | -0.007 | 0.01 | 0.048 | 0.018 | -0.006 | -0.004 | 0.021 | -0.017 | 0 | 0.027 | -0.014 | 0.002 | -0.015 | -0.063 | -0.058 | 0.013 | 0.131 | -0.083 | 0.013 | 0.049 |
| ADD1 isoform 3 (UniProt P35611) | -0.006 | -0.009 | 0 | -0.01 | -0.005 | 0.007 | -0.038 | 0.005 | -0.009 | -0.019 | -0.025 | -0.002 | -0.001 | 0.036 | 0.007 | -0.002 | -0.013 | 0.054 | 0.002 | 0 |
| APAF1 (UniProt O14727) | 0.027 | 0.063 | 0.031 | -0.04 | 0.009 | 0.008 | -0.005 | 0.003 | 0.002 | 0.022 | -0.014 | -0.012 | 0.073 | -0.087 | -0.056 | 0.001 | 0.115 | -0.012 | -0.028 | 0.015 |
